The text below walks through data of PubChem BioAssay.

Assay [1] in a line: compounds binding Alexa647 anti-His antibody – biochemical, small-molecule microarray, 635 nm fluorescence, artefact control for SMM control protein annotation, primary screen (AID 1128).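 Also: score merges feature fluorescence with signal-to-noise for each printed compound spot.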 As to conditions: higher = more signal.
Assay [2] deals with Human papillomavirus type 1a E7 protein (residues 1-88). As to the kind of experiment: HPV1a E7 small-molecule binders, primary screen, biochemical, small-molecule microarray, residues 1-88, 635 nm (AID 1129). Particulars: small-molecule microarray binding, fluorescence 635 nm; higher = more signal.
Assay [3] deals with Focal adhesion kinase 1 (Homo sapiens) (UniProt Q05397). As to the kind of experiment: PTK2 protein binding on printed compound slides – biochemical, small-molecule microarray, 635/667 nm fluorescence, BSA, DTT, primary screen (AID 1130).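 Also: composite of spot emission at 667 nm and signal to noise over triplicate slides.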 As to conditions: 635 nm fluorescence, higher = more signal.
Chain of Focal adhesion kinase 1 (Homo sapiens) (Q05397 whole entry, looked up): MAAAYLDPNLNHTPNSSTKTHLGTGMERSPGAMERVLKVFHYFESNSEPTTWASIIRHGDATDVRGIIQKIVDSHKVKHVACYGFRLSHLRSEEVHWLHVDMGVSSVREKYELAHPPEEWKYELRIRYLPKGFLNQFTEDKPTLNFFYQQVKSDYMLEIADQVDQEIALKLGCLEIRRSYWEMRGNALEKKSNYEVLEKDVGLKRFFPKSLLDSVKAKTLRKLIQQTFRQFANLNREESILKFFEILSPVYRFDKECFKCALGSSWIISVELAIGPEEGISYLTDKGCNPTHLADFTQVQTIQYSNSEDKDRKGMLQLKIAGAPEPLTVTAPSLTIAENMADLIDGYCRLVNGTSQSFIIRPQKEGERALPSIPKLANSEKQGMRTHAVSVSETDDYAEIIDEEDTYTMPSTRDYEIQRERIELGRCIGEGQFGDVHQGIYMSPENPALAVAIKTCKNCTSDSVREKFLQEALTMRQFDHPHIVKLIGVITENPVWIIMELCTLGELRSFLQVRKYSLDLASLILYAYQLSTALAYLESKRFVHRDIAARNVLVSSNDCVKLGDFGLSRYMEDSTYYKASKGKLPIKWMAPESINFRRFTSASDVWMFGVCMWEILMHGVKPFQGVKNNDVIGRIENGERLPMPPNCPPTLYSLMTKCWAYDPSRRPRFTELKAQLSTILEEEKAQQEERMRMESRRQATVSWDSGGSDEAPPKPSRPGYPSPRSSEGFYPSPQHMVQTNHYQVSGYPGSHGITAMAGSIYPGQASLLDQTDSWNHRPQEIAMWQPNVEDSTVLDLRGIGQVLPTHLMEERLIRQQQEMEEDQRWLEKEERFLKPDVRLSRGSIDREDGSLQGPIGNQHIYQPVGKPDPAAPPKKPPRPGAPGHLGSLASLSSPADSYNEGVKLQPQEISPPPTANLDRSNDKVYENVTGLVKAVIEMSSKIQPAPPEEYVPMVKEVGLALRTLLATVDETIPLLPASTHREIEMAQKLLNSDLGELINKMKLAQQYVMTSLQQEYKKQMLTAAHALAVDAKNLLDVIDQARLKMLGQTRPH
Assay [4] concerns Fibrinogen (Alexa647-labelled). As to the kind of experiment: Alexa647-fibrinogen binding to printed small molecules – biochemical, small-molecule microarray, 635/667 nm fluorescence, artefact control for SMM control-protein annotation, profiling panel (AID 1131).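 Also: z-score merges 667 nm fluorescence with per-spot signal-to-noise over triplicate slides.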 As to conditions: fibrinogen-A647 binding fluorescence, higher = more signal.
Assay [5] deals with Follistatin (Homo sapiens) (UniProt P19883). As to the kind of experiment: FST protein binding to printed compounds – biochemical, small-molecule microarray, 635/667 nm fluorescence, primary screen (AID 1132). Particulars: 635 nm fluorescence, higher = more signal.
Chain of Follistatin (Homo sapiens) (P19883 whole entry, looked up): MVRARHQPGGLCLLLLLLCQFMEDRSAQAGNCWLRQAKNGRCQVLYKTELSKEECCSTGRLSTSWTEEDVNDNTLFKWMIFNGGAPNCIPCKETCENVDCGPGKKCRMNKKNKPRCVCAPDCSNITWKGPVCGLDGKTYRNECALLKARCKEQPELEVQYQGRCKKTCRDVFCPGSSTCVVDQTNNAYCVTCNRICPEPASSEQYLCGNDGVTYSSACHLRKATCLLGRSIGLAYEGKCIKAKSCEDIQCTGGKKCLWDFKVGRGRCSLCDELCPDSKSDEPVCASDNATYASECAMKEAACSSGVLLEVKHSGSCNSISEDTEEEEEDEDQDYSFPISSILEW
Assay [6] deals with Fibroblast growth factor 2 (Homo sapiens) (UniProt P09038). As to the kind of experiment: basic fibroblast growth factor binding to printed compounds – biochemical, small-molecule microarray, 635/667 nm fluorescence, primary screen (AID 1133). As to conditions: FGF2, fluorescence 635/667, higher = more signal.
Chain of Fibroblast growth factor 2 (Homo sapiens) (P09038 whole entry, looked up): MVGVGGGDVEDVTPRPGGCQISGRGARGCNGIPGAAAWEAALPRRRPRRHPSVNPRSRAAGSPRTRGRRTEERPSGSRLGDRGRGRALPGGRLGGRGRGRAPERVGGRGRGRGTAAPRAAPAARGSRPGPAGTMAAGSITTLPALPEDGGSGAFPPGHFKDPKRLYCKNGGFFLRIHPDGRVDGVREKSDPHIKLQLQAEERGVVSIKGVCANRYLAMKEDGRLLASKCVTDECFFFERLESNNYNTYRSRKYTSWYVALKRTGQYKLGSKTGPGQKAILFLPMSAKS
A short description of assay [7]: JC-1 mitochondrial potential readout, lung cancer cells – cell-based, A549, JC-1 fluorescence, basal, 24 h, 100 nL, profiling panel (AID 1138).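 Also: A549 lung adenocarcinoma cells under basal conditions with no added stimulus; test concentration not given here.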 Particulars: higher = more signal.
The subject of the next assay is Lefty1. As to the kind of experiment: Lefty1 protein binding to printed compounds – biochemical, small-molecule microarray, 635/667 nm fluorescence, primary screen (AID 1139). Particulars: fluorescence 635/667, higher = more signal.
In assay [8] the test system is wheat germ agglutinin (Triticum aestivum), Alexa647-labelled. As to the kind of experiment: Alexa647-WGA lectin binding to printed small molecules – biochemical, small-molecule microarray, 635/667 nm fluorescence, artefact control for SMM control-protein annotation, profiling panel (AID 1140).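 Also: score merges 667 nm feature emission with signal to noise over triplicate slides.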 As to conditions: WGA-A647 binding, 635 nm fluorescence, higher = more signal.

The target in assay [9] is Luciferin 4-monooxygenase (Photinus pyralis) (UniProt P08659). As to the kind of experiment: inhibition of purified Photinus pyralis luciferase – biochemical, luminescence, purified enzyme, 2006 set, primary screen (AID 1141).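 Also: cell-free assay with purified firefly luciferase at 100 ng per well in PBS; test concentration not given here.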 As to conditions: purified firefly luciferase, SteadyGlo luminescence, 30 min; higher = more signal, called active from +8 up or from −8 down.
Chain of Luciferin 4-monooxygenase (Photinus pyralis) (P08659 whole entry, looked up): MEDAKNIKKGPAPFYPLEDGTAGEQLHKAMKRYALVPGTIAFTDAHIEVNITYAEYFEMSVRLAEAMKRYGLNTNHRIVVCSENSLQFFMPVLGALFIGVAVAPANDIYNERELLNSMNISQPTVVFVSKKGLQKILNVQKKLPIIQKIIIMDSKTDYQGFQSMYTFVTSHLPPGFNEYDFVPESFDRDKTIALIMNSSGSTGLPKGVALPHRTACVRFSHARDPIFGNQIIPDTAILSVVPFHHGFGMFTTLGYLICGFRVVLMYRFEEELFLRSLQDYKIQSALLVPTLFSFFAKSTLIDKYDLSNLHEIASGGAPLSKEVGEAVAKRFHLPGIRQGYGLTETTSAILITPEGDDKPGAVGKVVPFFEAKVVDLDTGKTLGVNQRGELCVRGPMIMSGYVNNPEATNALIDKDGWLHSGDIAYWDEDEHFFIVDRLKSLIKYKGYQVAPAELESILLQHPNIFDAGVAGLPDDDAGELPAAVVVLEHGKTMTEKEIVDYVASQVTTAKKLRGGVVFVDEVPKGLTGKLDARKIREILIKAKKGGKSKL
For assay [10], the system named is Wnt5a (protein binding on small-molecule microarray). As to the kind of experiment: small molecules binding Wnt5a protein – biophysical, small-molecule microarray, 635/667 nm fluorescence, primary screen (AID 1142).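 Also: fluorescence read at 667 nm with signal to noise per printed feature.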 Particulars: 635 nm fluorescence, higher = more signal.
The nature of assay [11]: ATP-based viability of Huh7 replicon cells – cell-based, CellTiter-Glo luminescence, basal, 48 h, cytotoxicity control for HCV replication inhibitor project, primary screen (AID 1143).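 Also: Huh7 hepatoma cells carrying a hepatitis C replication reporter with no stimulus; test concentration not given here.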 Particulars: higher = more signal, called active from +8 up or from −8 down.
The nature of assay [12]: Pseudomonas biofilm growth suppression – PAO1 strain, BacTiter-Glo luminescence, LB-PBS, primary screen (AID 1144). As to conditions: P. aeruginosa PAO1 biofilm, 12 h, higher = more signal.
The nature of assay [13]: basal CRE-LacZ reporter activity in PC12 – cell-based, unstimulated, primary screen (AID 1145). As to conditions: no forskolin, luminescence, 4.5 h, higher = more signal, called active from +8 up or from −8 down.
Assay [14] is described as follows: forskolin-driven CRE-LacZ activity in PC12 – cell-based, CRE-LacZ reporter, forskolin-stimulated, primary screen (AID 1146).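 Also: PC12 cells with 6xCRE LacZ reporter stimulated by forskolin 10 µM; beta-galactosidase reporter signal reflecting CREB driven transcription.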 Particulars: luminescence, 4.5 h, higher = more signal, called active from +8 up or from −8 down.
In assay [15] the target is Streptavidin (Streptomyces avidinii) (UniProt P22629). As to the kind of experiment: compounds binding control protein streptavidin – biophysical, small-molecule microarray, 635/667 nm fluorescence, artefact control for SMM compound annotation, primary screen (AID 1147).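 Also: signal reflects streptavidin binding to arrayed compounds as a control protein.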 As to conditions: higher = more signal.
Chain of Streptavidin (Streptomyces avidinii) (P22629 whole entry, looked up): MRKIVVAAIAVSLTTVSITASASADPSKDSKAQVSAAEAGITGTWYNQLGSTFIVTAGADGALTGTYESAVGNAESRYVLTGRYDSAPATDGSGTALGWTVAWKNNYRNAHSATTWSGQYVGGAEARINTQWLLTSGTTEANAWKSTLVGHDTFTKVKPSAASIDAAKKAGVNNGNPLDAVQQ
The nature of assay [16]: probe aInhba binding on compound microarray – biochemical, small-molecule microarray, 635/667 nm fluorescence, primary screen (AID 1148).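 Also: score merges 667nm spot fluorescence with signal-to-noise for antibody binding to printed compounds.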 As to conditions: higher = more signal.
Assay [17] has as its target Torsin-1A (Homo sapiens) (UniProt O14656). As to the kind of experiment: TOR1A wild-type binding on microarray – cell lysate, small-molecule microarray, lysate, 635/667 nm, primary screen (AID 1149). Particulars: COS7 hTOR1A-WT lysate, 635 nm fluorescence, higher = more signal.
The target is the same in assay [18]. As to the kind of experiment: torsin A mutant lysate binding on microarrays – cell lysate, small-molecule microarray, COS7 lysate, 635/667 nm fluorescence, primary screen (AID 1150).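 Also: score pools 667 nm emission and signal to noise measuring lysate protein binding.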 As to conditions: COS7 hTOR1A mutant lysate, 635 nm fluorescence, higher = more signal.
The subject of assay [19] is Sonic hedgehog protein (Shh). As to the kind of experiment: Sonic hedgehog microarray binding compounds – biochemical, small-molecule microarray, 635/667 nm fluorescence, primary screen (AID 1151).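 Also: Shh protein binding to compounds spotted on small-molecule microarray slides; score combines spot fluorescence intensity with signal-to-noise across triplicate slides.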 As to conditions: 635 nm fluorescence, higher = more signal.

Molecules are shown by their SMILES. Activity calls are given as the source filed them. Unless noted, no rule for the calls is given here.

Chain of Torsin-1A (Homo sapiens) (O14656 whole entry, looked up): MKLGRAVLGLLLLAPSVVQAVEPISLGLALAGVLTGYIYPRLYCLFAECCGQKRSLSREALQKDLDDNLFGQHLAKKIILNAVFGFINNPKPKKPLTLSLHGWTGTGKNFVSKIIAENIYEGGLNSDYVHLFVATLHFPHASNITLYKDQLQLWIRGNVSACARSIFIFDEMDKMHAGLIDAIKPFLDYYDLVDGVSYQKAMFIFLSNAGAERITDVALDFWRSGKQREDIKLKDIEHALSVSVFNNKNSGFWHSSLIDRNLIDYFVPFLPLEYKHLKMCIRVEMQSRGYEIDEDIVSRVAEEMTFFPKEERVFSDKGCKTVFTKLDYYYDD

As for `C=CCOC(=O)[C@H]1[C@@H]2C(=O)O[C@@H](c3ccccc3)[C@@H](c3ccccc3)N2[C@@H](c2ccc(OCCOC(=O)[C@@H]3C[C@@H]4C(=O)N[C@@H](CC(C)C)C(=O)N4[C@@H]3c3ccc(O)cc3)cc2)[C@]12C(=O)Nc1ccccc12`, the composite z-score in [1] was 2.05; in assay [2], 1.21; in assay [3] it was 0.289; in assay [4], 0.78; in assay [5], 1.39; in [6], 1.83. Moreover, the composite z-score was 1.54 in the assay on Lefty1; 0.232 in assay [8]; 0.384 in assay [10]; 0.359 in [15]; 0.0442 in [16]; 0.941 with Torsin-1A (Homo sapiens) [17]. For the same molecule, the composite z-score was 0.95 with Torsin-1A (Homo sapiens) [18] and 2.08 in assay [19]. Besides, the z-score in assay [7] is -1.56; in [9], -0.0838 (inactive); in assay [11] it was -1.37 (inactive); in assay [12], -1.04 (inactive); in assay [13], -0.541 (inactive); in assay [14] it was 0.0707 (inactive).
For the molecule `Cc1nc2cc(Br)ccc2c(=O)o1`, the composite z-score in [1] was 0.302; in [2] it was 0.628; in assay [3], 0.201; in assay [4], 0.0814; in [5], 0.657; in assay [6], -0.0519. The composite z-score with Lefty1 was 0.328; in assay [8] it was 0.536; in [10], 0.119; in assay [15] it was 0.498; in assay [16], 0.0319; with Torsin-1A (Homo sapiens) [17], 0.842. The composite z-score worked out at 0.642 in the assay with Torsin-1A (Homo sapiens) [18] and 0.113 in assay [19]. The z-score in assay [7] is 0.0359; in [9], 1.16 (inactive); in assay [11] it was -1.66 (inactive); in assay [12] it was -1.06 (inactive); in assay [13], -0.464 (inactive); in assay [14], -1.27 (inactive).
Take `CC1CC/C=C\[C@H]2OC34C=CCN(C(C)(C)C)C(=O)[C@H]3N(CCO)C(=O)[C@@H]4C2C(=O)O1` (stereo not given in full): the composite z-score in assay [1] is -0.931; in assay [2] it was -0.585; in [3], -0.0131; in [4], -0.671; in assay [5] it was -0.352; in assay [6], -0.845. The composite z-score with Lefty1 was -0.991; in [8], 0.119; in assay [10] it was -0.276; in assay [15], -1.59; in assay [16] it was -0.171; in the assay with Torsin-1A (Homo sapiens) [17] it was -2.34. The values for the composite z-score (with Torsin-1A (Homo sapiens) [18]; in assay [19]) were -2.49 and -0.0338, respectively. The z-score in assay [7] was -0.315; in [9], 0.864 (inactive); in assay [11], -0.973 (inactive); in [12] it was -0.0996 (inactive); in [13] it was -0.753 (inactive); in assay [14] it was -0.237 (inactive).
As to `C=CC[C@@]12N=C(c3ccc(OCCCO)cc3)O[C@@H]1c1ccccc1N(C)C2=O`, the composite z-score in [1] came out at 2.16; in [2], 1.23; in assay [3], 0.338; in assay [4], 0.363; in assay [5], 1.52; in assay [6] it was 1.62. For the same molecule, the composite z-score with Lefty1 was 0.283; in assay [8], 0.65; in assay [10], 1.25; in [15], 0.248; in assay [16] it was 0.268; with Torsin-1A (Homo sapiens) [17], -0.0951. For the same molecule, the composite z-score with Torsin-1A (Homo sapiens) [18] stood at 0.713; in assay [19], 1.42. Besides, the z-score is 1.26 in assay [7]; -4.19 (inactive) in assay [9]; -4.44 (inactive) in assay [11]; -0.0229 (inactive) in assay [12]; 0.297 (inactive) in assay [13]; -0.845 (inactive) in assay [14].
Consider `C=CC[C@]1(C(=O)NCCCOC)N=C(c2ccc(OCCCO)cc2)O[C@H]1c1ccccc1CN=[N+]=[N-]`, for which the composite z-score was 2.44 in [1]; 1.23 in [2]; 0.932 in assay [3]; 1 in assay [4]; 1.14 in assay [5]; 0.564 in [6]. Besides, the composite z-score in the assay with Lefty1 was -0.0763; in [8], 0.934; in [10], 1.11; in assay [15], 0.828; in assay [16] it was 0.149; in the assay with Torsin-1A (Homo sapiens) [17], 0.883. In addition, the composite z-score with Torsin-1A (Homo sapiens) [18] is 0.749; in [19], -0.0138. Further, the z-score was 2.04 in assay [7]; -0.529 (inactive) in assay [9]; -1.34 (inactive) in assay [11]; 0.162 (inactive) in [12]; 1.49 (inactive) in [13]; -1.41 (inactive) in assay [14].
